Holding throughout (design): scale not given: direction of the effect not stated beside the values
The target of assay [1] is Protein translocase subunit SecA (Escherichia coli (strain K12)) (UniProt P10408). The assay is described as follows: Assay to Identify E. coli SecA ATPase Inhibitors. It is filed as functional. To be noted: 30 µM.
For assay [2], the target named is T1, Ubiquitin-activating enzyme e1, putative (Leishmania donovani (strain BPK282A1)) (UniProt E9BSI1).
T1 sequence (whole entry): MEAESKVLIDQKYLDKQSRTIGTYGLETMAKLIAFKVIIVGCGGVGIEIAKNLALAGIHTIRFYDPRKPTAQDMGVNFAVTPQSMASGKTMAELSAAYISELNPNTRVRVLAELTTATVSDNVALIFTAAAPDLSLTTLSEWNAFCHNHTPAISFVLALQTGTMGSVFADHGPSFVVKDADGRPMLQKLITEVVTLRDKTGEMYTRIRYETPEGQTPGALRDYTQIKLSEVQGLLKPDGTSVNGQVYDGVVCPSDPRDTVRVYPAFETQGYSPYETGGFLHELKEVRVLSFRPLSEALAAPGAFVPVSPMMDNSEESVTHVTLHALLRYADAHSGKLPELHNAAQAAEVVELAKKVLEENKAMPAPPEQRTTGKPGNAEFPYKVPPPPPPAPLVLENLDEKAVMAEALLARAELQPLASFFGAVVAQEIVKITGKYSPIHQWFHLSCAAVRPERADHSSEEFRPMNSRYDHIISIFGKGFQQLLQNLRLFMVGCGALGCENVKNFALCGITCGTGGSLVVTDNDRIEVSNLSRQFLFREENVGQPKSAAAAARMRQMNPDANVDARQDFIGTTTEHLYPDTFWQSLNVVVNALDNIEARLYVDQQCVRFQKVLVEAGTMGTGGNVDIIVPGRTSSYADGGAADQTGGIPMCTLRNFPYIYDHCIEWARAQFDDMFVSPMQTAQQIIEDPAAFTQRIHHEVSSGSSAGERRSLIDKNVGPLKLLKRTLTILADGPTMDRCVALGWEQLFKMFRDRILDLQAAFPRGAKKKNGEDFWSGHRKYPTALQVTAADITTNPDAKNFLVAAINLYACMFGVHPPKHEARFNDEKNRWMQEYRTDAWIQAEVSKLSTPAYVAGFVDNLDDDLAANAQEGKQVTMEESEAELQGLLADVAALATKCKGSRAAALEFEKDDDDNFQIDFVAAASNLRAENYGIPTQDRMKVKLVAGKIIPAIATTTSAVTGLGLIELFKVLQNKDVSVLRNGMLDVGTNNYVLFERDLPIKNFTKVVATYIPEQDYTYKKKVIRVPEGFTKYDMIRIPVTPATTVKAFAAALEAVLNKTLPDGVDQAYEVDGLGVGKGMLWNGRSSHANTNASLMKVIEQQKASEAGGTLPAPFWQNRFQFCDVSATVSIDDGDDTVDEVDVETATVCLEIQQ
The assay is described as follows: Leishmania donovani Ubiquitin Activating Enzyme (LdE1). To be noted: 30 µM. It is filed as functional.

Assay [3] deals with Sialic acid-binding Ig-like lectin 9 (Homo sapiens) (UniProt Q9Y336). The assay is described as follows: Hs-Siglec9 ALPHAscreen SOP 20170721. To be noted: 10 µM. A general note: Alpha assays give light when donor and acceptor beads are brought close together.
Chain of Sialic acid-binding Ig-like lectin 9 (Homo sapiens) (Q9Y336 whole entry): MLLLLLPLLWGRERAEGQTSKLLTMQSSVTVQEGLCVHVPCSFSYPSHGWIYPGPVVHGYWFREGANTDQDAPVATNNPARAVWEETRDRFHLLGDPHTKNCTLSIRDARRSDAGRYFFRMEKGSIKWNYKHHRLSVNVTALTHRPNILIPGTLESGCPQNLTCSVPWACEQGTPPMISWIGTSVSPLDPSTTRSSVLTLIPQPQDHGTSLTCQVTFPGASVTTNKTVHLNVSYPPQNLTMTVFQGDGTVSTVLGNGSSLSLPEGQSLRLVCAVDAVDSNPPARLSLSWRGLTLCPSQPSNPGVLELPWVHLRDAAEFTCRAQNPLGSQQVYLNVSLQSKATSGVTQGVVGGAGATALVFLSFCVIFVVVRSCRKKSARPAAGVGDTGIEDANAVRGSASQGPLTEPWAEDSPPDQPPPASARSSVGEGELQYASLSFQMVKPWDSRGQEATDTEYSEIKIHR
Assay [4] relates to Trypanosoma cruzi. As to the kind of experiment: Trypanosoma cruzi phosphomannomutase and mannose-1-phosphate guanylyltransferase assay. To be noted: 10 µM. Type of assay: functional.
The target of assay [5] is T2, Arginase-2, mitochondrial (Homo sapiens) (UniProt P78540).
T2 sequence (whole entry): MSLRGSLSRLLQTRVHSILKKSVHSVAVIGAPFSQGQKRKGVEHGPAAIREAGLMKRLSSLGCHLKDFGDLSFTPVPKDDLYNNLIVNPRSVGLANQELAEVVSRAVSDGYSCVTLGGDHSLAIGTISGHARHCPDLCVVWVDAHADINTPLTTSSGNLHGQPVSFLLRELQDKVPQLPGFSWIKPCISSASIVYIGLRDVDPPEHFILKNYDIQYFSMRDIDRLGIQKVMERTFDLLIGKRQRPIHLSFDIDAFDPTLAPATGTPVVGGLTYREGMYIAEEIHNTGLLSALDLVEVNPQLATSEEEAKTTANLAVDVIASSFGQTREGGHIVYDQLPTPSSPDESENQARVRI
As to the kind of experiment: in vitro enzyme assay to detect the production of urea directly proportional to the activity of Arginase II. Note: in the data most compounds retested in dose-response had high values. It is filed as functional. Conditions: 33.3 µM.

The target in assay [6] is T3, Proteasome subunit beta (Trypanosoma cruzi) (UniProt O96673).
T3 sequence (whole entry): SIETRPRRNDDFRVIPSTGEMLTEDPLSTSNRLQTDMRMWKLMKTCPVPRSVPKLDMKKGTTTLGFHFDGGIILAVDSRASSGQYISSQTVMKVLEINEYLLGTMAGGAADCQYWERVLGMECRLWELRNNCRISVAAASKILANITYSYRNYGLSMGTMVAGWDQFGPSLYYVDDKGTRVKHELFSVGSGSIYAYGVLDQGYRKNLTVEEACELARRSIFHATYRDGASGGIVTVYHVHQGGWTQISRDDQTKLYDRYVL
The assay is described as follows: Trypanosoma cruzi proteasome chymotrypsin-like activity (TcProtChymo) assay. Note: in the data most compounds retested in dose-response had high values. Conditions: 9.37 µM. It is filed as functional.

The species entered for assay [7] is Homo sapiens. As to the kind of experiment: To identify inhibition of the IFN signalling (Jak-Stat) pathway via expression of an eGFP reporter gene under the control of an IFN-stimulated response element (ISRE) containing MxA promoter. Type of assay: functional. Conditions: 30 µM. For orientation: In a reporter assay the amount or activity of a reporter protein is the signal.

For assay [8], the target named is T4, Tyrosyl-tRNA synthetase, putative (Trypanosoma cruzi (strain CL Brener)) (UniProt Q4DSP6).
T4 sequence (whole entry): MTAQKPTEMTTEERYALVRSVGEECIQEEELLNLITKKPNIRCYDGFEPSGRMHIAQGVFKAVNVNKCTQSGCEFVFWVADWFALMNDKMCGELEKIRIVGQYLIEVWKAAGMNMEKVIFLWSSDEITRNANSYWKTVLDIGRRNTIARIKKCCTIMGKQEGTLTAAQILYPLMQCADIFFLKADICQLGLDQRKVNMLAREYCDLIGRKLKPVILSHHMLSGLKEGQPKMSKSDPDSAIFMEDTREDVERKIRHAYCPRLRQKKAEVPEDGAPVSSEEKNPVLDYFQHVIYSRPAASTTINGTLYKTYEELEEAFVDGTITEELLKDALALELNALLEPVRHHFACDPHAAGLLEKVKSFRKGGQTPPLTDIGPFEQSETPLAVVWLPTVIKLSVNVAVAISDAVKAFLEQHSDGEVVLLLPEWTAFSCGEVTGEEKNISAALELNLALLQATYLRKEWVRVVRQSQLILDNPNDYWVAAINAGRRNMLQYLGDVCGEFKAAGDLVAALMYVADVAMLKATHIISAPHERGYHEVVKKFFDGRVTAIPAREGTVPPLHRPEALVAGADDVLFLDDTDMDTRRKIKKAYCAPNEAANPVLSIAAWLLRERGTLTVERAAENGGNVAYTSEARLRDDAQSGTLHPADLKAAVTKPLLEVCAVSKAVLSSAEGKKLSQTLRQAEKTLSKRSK
As to the kind of experiment: Trypanosoma cruzi tyrosyl tRNA synthetase (TcYRS) _High Tyrosine SOP. Note: in the data most compounds retested in dose-response had high values. Type of assay: functional. Conditions: 30 µM.

The target of assay [9] is T4, Tyrosyl-tRNA synthetase, putative (Trypanosoma cruzi (strain CL Brener)). The assay is described as follows: Trypanosoma cruzi tyrosyl tRNA synthetase (TcYRS) SOP. It is filed as functional. To be noted: 30 µM.
The target of assay [10] is Chromo domain-containing protein 1 (Saccharomyces cerevisiae (strain ATCC 204508 / S288c) (Baker's yeast)) (UniProt P32657). The assay is described as follows: ScCHD-1 Enzyme Inhibition Assay. Note: in the data most compounds retested in dose-response had high values. Type of assay: functional. Conditions: 30 µM.
Chain of Chromo domain-containing protein 1 (Saccharomyces cerevisiae (strain ATCC 204508 / S288c) (Baker's yeast)) (P32657 whole entry, the tested form may be a part): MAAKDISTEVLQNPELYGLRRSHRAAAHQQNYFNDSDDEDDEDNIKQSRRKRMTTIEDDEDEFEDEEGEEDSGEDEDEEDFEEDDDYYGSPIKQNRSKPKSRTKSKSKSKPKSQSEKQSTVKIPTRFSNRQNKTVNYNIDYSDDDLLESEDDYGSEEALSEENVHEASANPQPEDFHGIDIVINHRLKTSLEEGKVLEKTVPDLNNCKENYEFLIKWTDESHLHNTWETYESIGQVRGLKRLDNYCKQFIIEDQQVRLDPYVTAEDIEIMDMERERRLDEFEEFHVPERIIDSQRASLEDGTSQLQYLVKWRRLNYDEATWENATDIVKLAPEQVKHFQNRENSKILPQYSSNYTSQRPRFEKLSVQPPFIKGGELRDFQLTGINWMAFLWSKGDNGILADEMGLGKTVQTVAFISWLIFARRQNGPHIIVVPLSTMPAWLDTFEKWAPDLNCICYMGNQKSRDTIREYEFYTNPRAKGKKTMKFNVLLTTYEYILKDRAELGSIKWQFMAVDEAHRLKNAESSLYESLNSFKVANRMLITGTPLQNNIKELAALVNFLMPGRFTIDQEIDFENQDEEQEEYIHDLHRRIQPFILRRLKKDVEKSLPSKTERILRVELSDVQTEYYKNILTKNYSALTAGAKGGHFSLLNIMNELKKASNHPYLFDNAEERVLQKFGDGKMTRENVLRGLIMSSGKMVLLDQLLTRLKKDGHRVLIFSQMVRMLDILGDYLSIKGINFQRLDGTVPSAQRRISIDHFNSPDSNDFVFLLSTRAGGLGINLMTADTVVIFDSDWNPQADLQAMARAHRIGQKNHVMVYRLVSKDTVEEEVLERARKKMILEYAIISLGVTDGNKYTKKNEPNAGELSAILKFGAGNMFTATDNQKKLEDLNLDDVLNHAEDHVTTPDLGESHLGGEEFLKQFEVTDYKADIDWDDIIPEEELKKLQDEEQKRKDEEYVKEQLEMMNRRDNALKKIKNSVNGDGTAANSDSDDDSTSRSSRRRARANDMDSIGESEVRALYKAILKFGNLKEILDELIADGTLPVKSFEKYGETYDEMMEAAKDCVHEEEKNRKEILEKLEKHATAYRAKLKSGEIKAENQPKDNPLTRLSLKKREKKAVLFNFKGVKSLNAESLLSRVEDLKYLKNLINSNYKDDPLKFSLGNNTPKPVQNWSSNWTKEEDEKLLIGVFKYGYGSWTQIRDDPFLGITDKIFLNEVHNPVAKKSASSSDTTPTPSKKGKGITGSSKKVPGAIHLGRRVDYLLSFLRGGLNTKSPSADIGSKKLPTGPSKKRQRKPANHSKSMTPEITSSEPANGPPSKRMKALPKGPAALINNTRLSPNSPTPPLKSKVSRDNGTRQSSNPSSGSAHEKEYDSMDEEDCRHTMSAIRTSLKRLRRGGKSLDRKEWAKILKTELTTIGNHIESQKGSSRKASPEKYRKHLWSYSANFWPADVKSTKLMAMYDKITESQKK

For some of these results: Results with a measured potency or affinity are listed apart.

Chain of Protein translocase subunit SecA (Escherichia coli (strain K12)) (P10408 whole entry): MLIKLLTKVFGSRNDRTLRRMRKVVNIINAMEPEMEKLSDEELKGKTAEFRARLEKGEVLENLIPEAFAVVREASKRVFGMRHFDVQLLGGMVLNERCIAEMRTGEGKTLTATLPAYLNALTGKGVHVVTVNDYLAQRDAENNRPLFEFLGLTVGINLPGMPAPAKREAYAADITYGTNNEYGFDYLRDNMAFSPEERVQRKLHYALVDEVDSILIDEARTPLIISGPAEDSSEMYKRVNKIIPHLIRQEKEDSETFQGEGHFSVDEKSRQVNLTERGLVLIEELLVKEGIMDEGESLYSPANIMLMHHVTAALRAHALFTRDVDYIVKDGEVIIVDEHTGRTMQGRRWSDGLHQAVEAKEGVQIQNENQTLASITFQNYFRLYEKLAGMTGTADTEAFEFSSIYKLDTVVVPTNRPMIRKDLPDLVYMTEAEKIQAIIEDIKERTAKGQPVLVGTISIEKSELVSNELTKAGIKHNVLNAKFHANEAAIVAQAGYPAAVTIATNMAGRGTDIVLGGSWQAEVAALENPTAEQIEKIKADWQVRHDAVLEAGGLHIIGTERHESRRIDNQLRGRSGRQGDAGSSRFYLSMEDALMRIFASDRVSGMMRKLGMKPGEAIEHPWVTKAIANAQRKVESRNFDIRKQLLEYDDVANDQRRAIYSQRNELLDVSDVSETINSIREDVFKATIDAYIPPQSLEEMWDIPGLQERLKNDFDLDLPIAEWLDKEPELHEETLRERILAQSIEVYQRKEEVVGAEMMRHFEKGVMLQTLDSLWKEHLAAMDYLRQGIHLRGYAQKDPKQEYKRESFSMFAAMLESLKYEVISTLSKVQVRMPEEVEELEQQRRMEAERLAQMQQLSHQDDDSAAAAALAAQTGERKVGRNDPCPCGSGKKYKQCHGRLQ

In the case of `Cc1ccc(CN(C)CC(=O)NC2(C)CCS(=O)(=O)C2)cc1` (stereo not given), the Percent Effect in [1] was -0.346%; in [2], 8%; in assay [3], -1.85%; in assay [4], -2.81%; in assay [5], -1.77%; in [6] it was 7.89%. The Percent Effect in assay [7] is 21.9%; in assay [8] it was 10%; in assay [9], 15.4%; in [10] it was -11.2%.

For the molecule `O=C(COc1ccc2c(c1)CCC2)NS(=O)(=O)c1cncc(Br)c1`, the Percent Effect in [1] is -2.61%; in assay [2], 2.56%; in [3], 1.99%; in assay [4] it was 9.3%; in assay [5], -3.28%; in assay [6], 3.33%. Also, the Percent Effect in assay [7] is 7.32%; in [8] it was -3.35%; in assay [9] it was 1.21%; in assay [10], 1.12%.

As to `CC(=O)c1sc(Nc2ccc(Cl)cn2)nc1C`, the Percent Effect in assay [1] was -2.68%; in [2], 24.7%; in assay [3], 1.41%; in [4] it was 1.13%; in assay [5] it was 0.913%; in assay [6], 12.6%. Besides, the Percent Effect in assay [7] was 24.7%; in assay [8], 2.9%; in assay [9], -37.5%; in [10] it was -10.7%.

In the case of `O=C1C(NCc2nnc3n2CCCC3)CCN1CC(F)(F)F` (stereo not given), the Percent Effect in assay [1] was -2.08%; in assay [2], 2.56%; in assay [3], -21.5%; in assay [4] it was 8.73%; in [5], -2.05%; in assay [6], 1.79%. Further, the Percent Effect in [7] is 4.98%; in assay [8] it was 1.44%; in [9] it was 8.43%; in assay [10], -0.359%.

As for `Cn1cc(-c2nnn3c2COC(CNCc2nccs2)C3)cn1` (stereo not given), the Percent Effect in assay [1] is -3.81%; in assay [2], 11.7%; in [3], 1%; in [4] it was 4.19%; in [5] it was 10.5%; in assay [6], 11.6%. The Percent Effect was found to be 6.11% in [7], 5.79% in [8], 17.9% in [9] and 8.68% in [10].

Turning to `CCOCC1CN(Cc2cnn(C)c2)Cc2nn(C)cc21` (stereo not given), the Percent Effect is 0.939% in [1]; -3.9% in assay [2]; -4.11% in [3]; -5.36% in [4]; 0.81% in assay [5]; 10.2% in [6]. Further, the Percent Effect in [7] is 4.03%; in assay [8], -1.58%; in assay [9], 0%; in assay [10] it was 2.52%.

Consider `COc1ccccc1-c1cc(C(F)(F)F)c2c(C)nn(CC(=O)O)c2n1`, for which the Percent Effect was 5.48% in assay [1]; 14.7% in assay [2]; -8.22% in assay [3]; -2.56% in assay [4]; 6.64% in assay [5]; 11.5% in assay [6]. The Percent Effect in assay [7] was 26.5%; in assay [8], -13.8%; in assay [9], -17.5%; in assay [10], -17.5%.

Take `Cc1cc(NCc2cc3n(n2)CCCN(C(=O)N(C)C)C3)ncn1`: the Percent Effect in assay [1] is -14.3%; in assay [2], 2.7%; in [3], 3.53%; in assay [4] it was -1.84%; in [5] it was 1.05%; in [6] it was 3.42%. Further, the Percent Effect in assay [7] came out at 4.33%; in assay [8] it was 1.6%; in assay [9], 4.88%; in assay [10], 0.382%.

Turning to `CCNc1cc2c(nn1)CCN(C(=O)c1ccc(CNC(C)=O)o1)C2`, the Percent Effect in [1] was -4.81%; in assay [2], 8%; in assay [3], 4.09%; in assay [4], -1.81%; in [5], 3.99%; in [6], 6.36%. Besides, the Percent Effect was 5.79% in assay [7], 3.68% in [8], 15.4% in assay [9] and -12.3% in assay [10].

In the case of `O=C1CCC2(CCCN(CCc3ccccc3)C2)N1Cc1cccnc1` (stereo not given), the Percent Effect is -0.897% in assay [1]; 22.1% in [2]; -2.1% in [3]; -2.44% in assay [4]; 2.28% in [5]; 18.8% in [6]. Besides, the Percent Effect in [7] was 4.75%; in [8] it was 12.6%; in assay [9], 10%; in [10], -8.73%.

In the case of `COCCN1CCCN(C(=O)NC(C)Cn2cccn2)CC1` (stereo not given), the Percent Effect is 0.234% in [1]; 15.6% in [2]; -4.18% in [3]; -8.77% in assay [4]; 4.3% in assay [5]; 10.9% in assay [6]. Moreover, the Percent Effect in [7] is 14.4%; in assay [8] it was 5.88%; in assay [9], 11.8%; in [10], -2.79%.

`CCc1nc(C2CCCN2C(=O)C2=COCC2)no1` (stereo not given): the Percent Effect was -6.76% in assay [1]; 0% in [2]; 1.81% in assay [3]; -4.02% in assay [4]; -0.444% in assay [5]; -2.46% in assay [6]. In addition, the Percent Effect in assay [7] is 12.2%; in [8] it was 4.74%; in [9] it was -2.56%; in assay [10], -3.47%.

In the case of `COC(=O)CC(c1cnn(C)c1)c1oc(C)cc(=O)c1O` (stereo not given), the Percent Effect is -7.67% in assay [1]; 0% in assay [2]; 0.282% in assay [3]; -5.33% in [4]; -3.85% in assay [5]; 6.85% in assay [6]. The Percent Effect was 8.46% in assay [7], 0.532% in [8], 0% in assay [9] and -1.21% in [10].

The values are drawn from ChEMBL document CHEMBL3988442, “University of Dundee, Small-Polar-MMV Screening Library” (2021).
